Where “and” joins values, the source holds several entries; their conditions need not be identical. Identical values can stand only once. Inconclusive results are not listed. Calls of active or inactive are those of the source. Calls follow the shape of the full dose curve.
What was measured:
[1] = Primary qHTS for inhibitors of SARS-S pseudo-typed particle cell entry (AID 1479145); conditions: outcome: dose series up to 57.1 µM unless noted; also: nearly all actives have a fitted effect of over 45% in size; as to activity change, negative = inhibition: % is scaled to controls: 0 for no effect and ±100 for the full control effect
[2] = Primary qHTS for Huh7 cytotoxicity: counterscreen for inhibitors of MERS-S pseudotyped particle cell entry (AID 1479147); conditions: outcome: dose series up to 57.1 µM unless noted; as to activity change, negative = cytotoxicity: % is scaled to controls: 0 for no effect and ±100 for the full control effect
[3] = Primary qHTS for inhibitors of MERS-S pseudo-typed particle cell entry (AID 1479149); conditions: outcome: dose series up to 57.1 µM unless noted; also: nearly all actives have a fitted effect of over 60% in size; as to activity change, negative = inhibition: % is scaled to controls: 0 for no effect and ±100 for the full control effect
[4] = Primary qHTS for Vero E6 cytotoxicity: counterscreen for inhibitors of SARS-S pseudo-typed particle cell entry (AID 1479150); conditions: outcome: dose series up to 57.1 µM unless noted; as to activity change, negative = cytotoxicity: % is scaled to controls: 0 for no effect and ±100 for the full control effect
[5] = Cytotoxicity counterscreen for inhibitors of SARS-CoV-2 cell entry (AID 1645845); conditions: outcome: dose series up to 57.1 µM unless noted; also: nearly all actives have a fitted effect of over 50% in size
Method in brief: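 After a 15 min room-temperature ATPLite 1step step, luminescence reflected ATP remaining in HEK293-ACE2 cells exposed to compound for 1 h plus 48 h at 37 C, with percent activity set by cell and no-cell controls.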

[6] = Primary qHTS to identify inhibitors of SARS-CoV-2 cell entry (AID 1645846); conditions: SARS-CoV-2 pseudovirus cell entry assay, luminescence; activity change, negative = inhibition: at 57.1 µM (top of the series) unless noted; also: nearly all actives have a fitted effect of over 45% in size
Method in brief: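 HEK293-ACE2 (Expi293F, stable hACE2), 1500 cells/well, o/n 37C; cpd 23 nL pin, 1 h; MLV-PP w/ SARS-CoV-2-S (Wuhan-Hu-1, Δ19 C-term); 48 h 37C; Bright-Glo luminescence; normalized vs S-PP and bald PP.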

CC=CC1=C(C(=O)O)N2C(=O)[C@@H](NC(=O)[C@H](N)c3ccc(O)cc3)[C@H]2SC1
inactive: Potency [1] | Potency [2] | Potency [3] | Potency [4] | Potency [5] | Potency [6]

COCC1=C(C(=O)O)N2C(=O)[C@@H](NC(=O)/C(=N\OC)c3csc(N)n3)[C@H]2SC1
inactive: Potency [1] | Potency [2] | Potency [3] | Potency [4] | Potency [5]
-16.5%: activity change, negative = inhibition [6]

C[C@]12CCC(=O)C=C1CC[C@@H]1[C@@H]2[C@@H](O)C[C@@]2(C)[C@H]1CC[C@]2(O)C(=O)COP(=O)(O)O
2.63% [at 27.1 µM]: activity change, negative = inhibition [6]
inactive: Potency [1] | Potency [2] | Potency [3] | Potency [4] | Potency [5]

[2H]C([2H])([2H])C(O)(CCO[C@@H](C)[C@H]1CC[C@H]2/C(=C/C=C3\C[C@@H](O)C[C@H](O)C3=C)CCC[C@]12C)C([2H])([2H])[2H]
-6.57%: activity change, negative = inhibition [6]
inactive: Potency [1] | Potency [2] | Potency [3] | Potency [4] | Potency [5]

CCCCCCCCN=C(N)NC(N)=NCc1ccc(Cl)c(Cl)c1
-3.64%: activity change, negative = inhibition [6]
inactive: Potency [1] | Potency [2] | Potency [3] | Potency [4] | Potency [5]

CO[C@H]1/C=C\O[C@@]2(C)Oc3c(C)c(O)c4c(O)c(c(/C=N/N5CCN(C6CCCC6)CC5)c(O)c4c3C2=O)NC(=O)/C(C)=C\C=C/[C@H](C)[C@H](O)[C@@H](C)[C@@H](O)[C@@H](C)[C@H](OC(C)=O)[C@@H]1C
inactive: Potency [1] | Potency [2] | Potency [3] | Potency [4] | Potency [5] | Potency [6]

CC1(C)S[C@@H]2[C@@H](N3C(=O)[C@@H](c4ccccc4)NC3(C)C)C(=O)N2[C@H]1C(=O)O
inactive: Potency [1] | Potency [2] | Potency [3] | Potency [4] | Potency [5]
-21.4%: activity change, negative = inhibition [6]

COc1cc2c(cc1OC)[C@@H](Cc1cc(OC)c(OC)c(OC)c1)[N+](C)(CCCOC(=O)CC/C=C/CCC(=O)OCCC[N+]1(C)CCc3cc(OC)c(OC)cc3[C@H]1Cc1cc(OC)c(OC)c(OC)c1)CC2 (stereo partly specified)
-24%: activity change, negative = inhibition [6]
inactive: Potency [1] | Potency [2] | Potency [3] | Potency [4] | Potency [5]

CCCCCCCCCCCCCCCCCCCCCCCCCCCCO
inactive: activity change, negative = inhibition [1] -10.7% [at 0.573 µM] | outcome [2] inactive [at 0.573 µM] | outcome [3] inactive [at 0.573 µM] | activity change, negative = cytotoxicity [4] 3.84% [at 0.573 µM] | outcome [5] inactive [at 0.702 µM] | outcome [6] inactive [at 0.702 µM]

CO/N=C(/C(=O)N[C@@H]1C(=O)N2C(C(=O)O)=CCS[C@H]12)c1csc(N)n1
-20.9%: activity change, negative = inhibition [6]
inactive: Potency [1] | Potency [2] | Potency [3] | Potency [4] | Potency [5]

CC(=O)OCC1=C(C(=O)O)N2C(=O)[C@@H](NC(=O)CC#N)[C@H]2SC1
inactive: Potency [1] | Potency [2] | Potency [3] | Potency [4] | Potency [5] | Potency [6]

NC(C(=O)NC1C(=O)N2C(C(=O)O)=C(CSc3cn[nH]n3)CSC12)c1ccc(O)cc1 (stereo unspecified)
inactive: Potency [1] | Potency [2] | Potency [3] | Potency [4] | Potency [5]
-22%: activity change, negative = inhibition [6]

O=c1c2c(c1=O)N(CCP(=O)(O)O)CCCN2
inactive: Potency [1] | Potency [2] | Potency [3] | Potency [4] | Potency [5]
3.47% [at 114 µM]: activity change, negative = inhibition [6]

Nc1c(CC(=O)O)cccc1C(=O)c1ccccc1
inactive: Potency [1] | Potency [2] | Potency [3] | Potency [4] | Potency [5] | Potency [6]

CCC(=O)OCC(=O)[C@@]1(OC(=O)CC)[C@@H](C)C[C@H]2[C@@H]3CCC4=CC(=O)C=C[C@]4(C)[C@@]3(F)[C@@H](O)C[C@@]21C
inactive: Potency [1] | Potency [2] | Potency [3] | Potency [4] | Potency [5] | Potency [6]

CCCCC(CC)COC(=O)c1ccc(Nc2nc(Nc3ccc(C(=O)OCC(CC)CCCC)cc3)nc(Nc3ccc(C(=O)OCC(CC)CCCC)cc3)n2)cc1 (stereo unspecified)
-28%: activity change, negative = inhibition [6]
inactive: Potency [1] | Potency [2] | Potency [3] | Potency [4] | Potency [5]

C#C[C@]1(O)CCC2C3CCC4=C(CCC(=O)C4)C3CC[C@@]21C (stereo partly specified)
-12.9%: activity change, negative = inhibition [6]
inactive: Potency [1] | Potency [2] | Potency [3] | Potency [4] | Potency [5]

COc1ccc(C(=O)N2CCN(c3ccc4c(c3)CCC(=O)N4)CC2)cc1OC
inactive: Potency [1] | Potency [2] | Potency [3] | Potency [4] | Potency [5]
3.69% and -19.3%: activity change, negative = inhibition [6]

COc1ccc(CC(C)(C)NC[C@H](O)c2cc(O)cc3c2OCC(=O)N3)cc1
inactive: Potency [1] | Potency [2] | Potency [3] | Potency [4] | Potency [5]
2.79%: activity change, negative = inhibition [6]

CN(Cc1ccccc1)C(=O)[C@H](NC(=O)c1cc2cc(NC(=O)c3ccccc3-c3ccc(C(F)(F)F)cc3)ccc2n1C)c1ccccc1
-7.12%: activity change, negative = inhibition [6]
inactive: Potency [1] | Potency [2] | Potency [3] | Potency [4] | Potency [5]

CO[C@H]1O[C@@H]2O[C@@]3(C)CC[C@H]4[C@H](C)CC[C@@H]([C@@H]1C)[C@@]24OO3
inactive: Potency [1] | Potency [2] | Potency [3] | Potency [4] | Potency [5]
-7.86%: activity change, negative = inhibition [6]

Source: PubChem BioAssay (NCATS)
